# Results: PubChem BioAssay
# Active and inactive are the calls of the source. Unless noted, no rule for the calls is given here.
# What was measured:
# [1] = HepG2 liver cancer cell viability effects, profiling panel, resazurin fluorescence, 24 h, PK04 Diversity Set (AID 1172); conditions: higher = more signal
# [2] = basal S. cerevisiae growth modulation, no modifier, primary screen, OD600, strain BY4716, 24 h, basal condition (AID 1173); conditions: OD600, 24 h, higher = more signal, called active from +8 up or from −8 down
# [3] = MM1S myeloma cell viability, profiling panel, resazurin fluorescence, basal, 24 h, PK04 Diversity Set (AID 1174); conditions: higher = more signal, called active from +8 up or from −8 down;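 also: MM1S multiple myeloma cell line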
# [4] = molecular target: Dihydroorotate dehydrogenase (quinone), mitochondrial (Plasmodium falciparum (isolate 3D7)) (UniProt Q08210); assay: PfDHODH enzyme inhibitors, primary screen, biochemical, C-terminal His tag, absorbance 600 nm (AID 1175); conditions: DCIP absorbance 600 nm, higher = more signal, called active from +8 up or from −8 down;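 also: recombinant parasite enzyme with a five histidine tag at its C terminus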
# [5] = P. aeruginosa biofilm formation inhibitors, primary screen, strain PAO1, LB-PBS medium, absorbance 600 nm (AID 1176); conditions: P. aeruginosa PAO1 growth/biofilm, A600, 12 h; higher = more signal
# [6] = S. cerevisiae RM11-1a growth modifiers, primary screen, strain RM11-1a, OD600, basal, 24 h (AID 1177); conditions: OD600, 24 h, higher = more signal, called active from +8 up or from −8 down;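 also: cultures grown under basal conditions with no added stressor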
# [7] = E. coli acrAB mutant growth effects, primary screen, E. coli filamentation inducers, strain DRC39, OD650, 24 h (AID 1178); conditions: higher = more signal, called active from +8 up or from −8 down;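 also: growth measured as culture turbidity by optical density at 650 nm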
# [8] = E. coli acrAB mutant growth effects, primary screen, E. coli filamentation inducers, strain DRC39, OD650, 48 h (AID 1179);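 also: screen aims at cell division blockers that make cells filament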; conditions: E. coli DRC39 delta-acrAB growth, higher = more signal, called active from +8 up or from −8 down
# [9] = RPMI8226 myeloma cell viability, profiling panel, resazurin fluorescence, basal, 24 h, PK04 Diversity Set (AID 1180); conditions: higher = more signal;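 also: RPMI8826 multiple myeloma cell line at 5000 cells per well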
# [10] = molecular target: E3 ubiquitin-protein ligase XIAP (Homo sapiens) (UniProt P98170); assay: XIAP binders, primary screen, biophysical, small-molecule microarray, fluorescence 635 nm (AID 1181); conditions: small-molecule microarray binding, higher = more signal;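 also: score merges 667 nm emission and signal to noise over triplicate slides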
# [11] = tested on: XIP peptide (Xip251-270) binding; assay: small-molecule binders of XIP peptide, primary screen, biochemical, small-molecule microarray, fluorescence 635/667 nm, 0.1 µg/mL protein (AID 1182); conditions: fluorescent protein binding, 635 nm, higher = more signal, called active from +8 up or from −8 down
# XIP peptide (Xip251-270) = assay: small-molecule binders of XIP peptide, primary screen, biochemical, small-molecule microarray, fluorescence 635/667 nm, 0.5 µg/mL protein (AID 1183); conditions: small-molecule microarray binding, fluorescence 635 nm; higher = more signal
# [12] = Plasmodium falciparum growth inhibition, primary screen, strain 3D7, DAPI fluorescence, 100 nL (AID 1184);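 also: parasites grown inside human red blood cells in medium with human serum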; conditions: P. falciparum 3D7 growth, 3 d, higher = more signal
# [13] = molecular target: Homeobox protein Hox-A13 (Mus musculus) (UniProt Q62424); assay: inhibitors of HoxA13-DNA binding, primary screen, biochemical, fluorescence polarization, labeled oligonucleotide (AID 1185); conditions: 15 min, higher = more signal, called active from +8 up or from −8 down
# [14] = inhibitors of hydroxyurea-induced Chk1 phosphorylation, primary screen, imaging, HeLa, phospho-Chk1 antibody, percent positive cells (AID 1186); conditions: hydroxyurea-induced phospho-Chk1 immunofluorescence imaging, higher = more signal
# [15] = inhibitors of hydroxyurea-induced Chk1 phosphorylation, primary screen, imaging, HeLa, phospho-Chk1 nuclear intensity (AID 1187); conditions: hydroxyurea-induced phospho-Chk1 immunofluorescence imaging, higher = more signal
# Sequence of Homeobox protein Hox-A13 (Mus musculus) (Q62424 whole entry, looked up): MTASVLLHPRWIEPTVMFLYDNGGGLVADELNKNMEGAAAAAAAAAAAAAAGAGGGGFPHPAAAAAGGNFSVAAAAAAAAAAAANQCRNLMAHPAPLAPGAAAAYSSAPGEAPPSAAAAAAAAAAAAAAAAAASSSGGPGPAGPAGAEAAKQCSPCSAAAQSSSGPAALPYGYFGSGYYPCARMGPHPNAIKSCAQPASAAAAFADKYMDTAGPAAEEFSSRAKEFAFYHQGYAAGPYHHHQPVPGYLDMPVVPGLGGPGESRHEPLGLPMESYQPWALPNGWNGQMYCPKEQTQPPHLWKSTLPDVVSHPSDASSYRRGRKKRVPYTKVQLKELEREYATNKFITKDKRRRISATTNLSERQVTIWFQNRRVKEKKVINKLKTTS
# Sequence of E3 ubiquitin-protein ligase XIAP (Homo sapiens) (P98170 whole entry, looked up): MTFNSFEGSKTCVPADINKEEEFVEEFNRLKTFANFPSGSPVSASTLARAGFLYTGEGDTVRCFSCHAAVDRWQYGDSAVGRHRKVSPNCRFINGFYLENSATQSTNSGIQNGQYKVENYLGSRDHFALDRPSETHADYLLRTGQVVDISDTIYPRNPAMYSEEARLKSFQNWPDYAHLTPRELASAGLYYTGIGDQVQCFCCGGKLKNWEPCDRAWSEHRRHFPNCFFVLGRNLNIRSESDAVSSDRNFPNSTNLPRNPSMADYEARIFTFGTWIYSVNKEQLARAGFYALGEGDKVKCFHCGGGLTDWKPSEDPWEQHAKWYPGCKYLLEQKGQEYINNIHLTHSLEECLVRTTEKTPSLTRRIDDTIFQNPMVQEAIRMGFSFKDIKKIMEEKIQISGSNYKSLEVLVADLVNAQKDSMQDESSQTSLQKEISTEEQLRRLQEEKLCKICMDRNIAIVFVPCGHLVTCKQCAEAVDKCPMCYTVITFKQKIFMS
# Sequence of Dihydroorotate dehydrogenase (quinone), mitochondrial (Plasmodium falciparum (isolate 3D7)) (Q08210 whole entry, looked up): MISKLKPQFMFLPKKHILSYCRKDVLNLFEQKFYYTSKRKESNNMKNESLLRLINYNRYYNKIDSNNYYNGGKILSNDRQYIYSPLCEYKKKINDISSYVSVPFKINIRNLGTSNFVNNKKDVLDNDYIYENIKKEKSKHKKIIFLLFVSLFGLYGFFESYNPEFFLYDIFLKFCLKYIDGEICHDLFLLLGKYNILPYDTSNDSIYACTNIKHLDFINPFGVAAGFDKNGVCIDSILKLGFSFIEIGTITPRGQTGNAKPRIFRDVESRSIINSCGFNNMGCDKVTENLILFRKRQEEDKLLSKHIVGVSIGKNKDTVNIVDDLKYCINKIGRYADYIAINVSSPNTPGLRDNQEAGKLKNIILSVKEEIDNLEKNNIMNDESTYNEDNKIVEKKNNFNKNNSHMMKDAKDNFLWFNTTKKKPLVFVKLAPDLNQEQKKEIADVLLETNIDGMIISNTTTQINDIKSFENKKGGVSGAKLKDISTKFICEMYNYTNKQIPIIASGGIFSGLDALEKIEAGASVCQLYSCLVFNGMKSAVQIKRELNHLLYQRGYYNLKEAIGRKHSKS
Compound,z-score [1],z-score [2],z-score [3],composite z-score [4],z-score [5],z-score [6],z-score [7],z-score [8],z-score [9],composite z-score [10],composite z-score [11],composite z-score (XIP peptide (Xip251-270)),z-score [12],z-score [13],z-score [14],z-score [15]
O=C1C[C@@](C(=O)NCc2ccccc2)(c2ccc([N+](=O)[O-])cc2)[C@@H](c2ccc(CO)cc2)N1C1CCCCC1,-0.563,-0.517 (inactive),-0.163 (inactive),-1.58 (inactive),-0.0654 (inactive),-1.02 (inactive),0.639 (inactive),1.46 (inactive),-0.0381,-0.031,0.58 (inactive),0.607,0.469,-2.95 (inactive),-0.53 (inactive),-0.0661 (inactive)
Cc1ccc(C(C)CC(O)C2C=CC3C(=O)N(C)C(=O)C3N2Nc2ccccc2)o1 (stereo not drawn),-0.243,0.372 (inactive),-0.855 (inactive),0.164 (inactive),0.695 (inactive),0.051 (inactive),-1 (inactive),-0.466 (inactive),-0.874,0.198,0.476 (inactive),0.383,0.385,-4.68 (inactive),0.163 (inactive),-0.0486 (inactive)
[N-]=[N+]=Nc1ccccc1C[C@@]1(C(=O)NCC(O)CO)N=C(c2ccc(OCCCO)cc2)O[C@@H]1c1ccccc1 (stereo partly drawn),0.559,-2.46 (inactive),0.33 (inactive),0.303 (inactive),-0.456 (inactive),0.302 (inactive),0.443 (inactive),-0.0622 (inactive),0.0762,0.0049,0.105 (inactive),0.75,-1.45,-5.72 (inactive),-0.416 (inactive),-0.145 (inactive)
C=C(COC)C(=O)CC[C@H](OC(=O)c1cccnc1)c1ccc(OCCO)cc1,-0.974,-3.4 (inactive),-0.443 (inactive),-2.45 (inactive),-0.0342 (inactive),1.29 (inactive),-0.768 (inactive),-0.8 (inactive),-0.776,-0.0013,1.08 (inactive),0.447,-0.711,-5.58 (inactive),0.35 (inactive),0.343 (inactive)
CO[C@H]1O[C@H](CO)[C@@H](OC(=O)Nc2ccccc2-c2ccccc2)[C@H](OC(=O)Nc2ccccc2)[C@H]1OC(=O)Nc1ccccc1,-1.68,0.788 (inactive),-3.07 (inactive),-0.0626 (inactive),2.11 (inactive),2.81 (inactive),1.15 (inactive),0.172 (inactive),-2.06,0.0479,-0.249 (inactive),0.915,-2.14,-3.21 (inactive),-0.392 (inactive),-0.15 (inactive)
COCCn1c(C(=O)N(C)C)cc2c1C[C@H]1CN(C(=O)c3ccccc3)[C@@](Cc3ccc(OC)cc3)(C(=O)OC)[C@@H]21,-0.17,1.63 (inactive),-1.43 (inactive),-0.271 (inactive),0.784 (inactive),1.03 (inactive),-0.134 (inactive),-0.289 (inactive),-1.81,0.131,0.116 (inactive),0.435,-1.45,-3.91 (inactive),0.688 (inactive),0.542 (inactive)
COc1ccc(C#Cc2ccc3c(c2)[C@]2(C(=O)N3)[C@H](C(=O)O)[C@H]3C(=O)O[C@H](c4ccccc4)[C@H](c4ccccc4)N3[C@@H]2c2ccccc2OCCO)cc1,-0.638,0.0196 (inactive),-2.53 (inactive),-3.86 (inactive),3.23 (inactive),2.48 (inactive),0.761 (inactive),-0.183 (inactive),-5.64,0.013,1.89 (inactive),0.833,-2.15,-3 (inactive),0.135 (inactive),0.175 (inactive)
C=C(C)[C@@H]1CC=C(C(O)C2C=CC3C(=O)N(C)C(=O)C3N2Nc2ccc([N+](=O)[O-])cc2[N+](=O)[O-])CC1 (stereo partly drawn),-0.902,0.522 (inactive),-1.28 (inactive),-0.109 (inactive),0.599 (inactive),0.442 (inactive),-0.358 (inactive),-0.339 (inactive),-1.1,0.158,-0.0868 (inactive),0.641,0.481,-4.28 (inactive),0.385 (inactive),0.279 (inactive)
